{"source": "PubChem BioAssay AID449768", "about": "(Vanderbilt High Throughput Screening Facility, 2010)", "note": "Hit rate of the full screen: of about 110,000 compounds, about 1,400 (1.3%) were called active.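 The calls were made as follows: active = Z score or B-score, a plate-position-corrected score, falls beyond the plate's 99.7% confidence bounds, in either direction; inactive = both scores lie inside the 99.7% bounds.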 The full list was thinned out, with actives kept by preference.", "data": [{"target": "Sodium-dependent dopamine transporter (Homo sapiens) (UniProt Q01959)", "sequence (Q01959 whole entry, looked up)": "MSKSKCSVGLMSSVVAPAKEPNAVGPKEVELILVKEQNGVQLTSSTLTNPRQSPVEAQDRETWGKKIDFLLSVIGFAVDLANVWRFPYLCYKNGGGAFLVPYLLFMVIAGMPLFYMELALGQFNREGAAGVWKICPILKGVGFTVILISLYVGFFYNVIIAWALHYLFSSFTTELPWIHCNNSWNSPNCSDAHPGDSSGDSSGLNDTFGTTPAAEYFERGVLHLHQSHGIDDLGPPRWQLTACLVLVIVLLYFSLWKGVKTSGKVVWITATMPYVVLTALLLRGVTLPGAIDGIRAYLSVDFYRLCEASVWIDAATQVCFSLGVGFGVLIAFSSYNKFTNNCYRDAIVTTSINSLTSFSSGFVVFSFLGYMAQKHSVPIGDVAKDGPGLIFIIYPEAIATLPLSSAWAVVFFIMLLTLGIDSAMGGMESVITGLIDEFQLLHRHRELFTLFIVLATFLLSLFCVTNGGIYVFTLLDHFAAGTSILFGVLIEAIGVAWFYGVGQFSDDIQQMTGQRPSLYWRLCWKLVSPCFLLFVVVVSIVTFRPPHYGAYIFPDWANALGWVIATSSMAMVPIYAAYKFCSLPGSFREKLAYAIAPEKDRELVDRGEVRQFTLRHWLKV", "experiment": "changed hDAT dopamine uptake under cocaine IC80, either direction, primary screen, cocaine antagonist project, cell-based, LLC-PK1 hDAT, [14C]-dopamine uptake, MLSMR (AID 449768);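 also: scored against the spread of the other compound wells on the same plate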", "details": "LLC-PK1 hDAT cells, [14C]-dopamine uptake with cocaine IC80; at 10 µM; actives deviate in either direction", "values": [{"smiles": "C[C@@H]1CC[C@]2(O[C@@H](CCO)C[C@H](O)[C@H]2O)O1", "B-score": "-0.347 (inactive)"}, {"smiles": "C[C@]1(C(=O)NCCc2c[nH]c3ccccc23)C=C[C@@H](Cc2ccccc2)N1C(=O)c1ccccc1", "B-score": "2.48 (active)"}, {"smiles": "O=C1c2ccccc2S(=O)(=O)c2cc(N3CCN(c4ccccn4)CC3)ccc21", "B-score": "0.34 (inactive)"}, {"smiles": "COC(=O)C(C)n1cnc2c(nnn2-c2cccc(Cl)c2)c1=O", "note": "(stereo not drawn)", "B-score": "-0.668 (inactive)"}, {"smiles": "COC(=O)c1sc(NC(=O)c2ccc(OC)cc2OC)nc1C", "B-score": "-0.655 (inactive)"}, {"smiles": "COC(=O)c1ccccc1NC(=O)c1ccccc1NS(C)(=O)=O", "B-score": "0.686 (inactive)"}, {"smiles": "O=C(Nc1ccon1)c1cccc(Cl)c1", "B-score": "0.0619 (inactive)"}, {"smiles": "Cc1ccc(NC(=O)CCN2CCc3ccccc3C2)cc1", "B-score": "2.16 (active)"}, {"smiles": "FC(F)(F)c1nnc2sc(-c3ccco3)nn12", "B-score": "-0.943 (inactive)"}, {"smiles": "COCCN1C(=O)N[C@@H](c2ccccc2)C(C(=O)OC)=C1C", "B-score": "-0.275 (inactive)"}, {"smiles": "CCOC(=O)c1c(NC(=O)C(C)Sc2c[nH]c3ccccc23)sc2c1CCC2", "note": "(stereo not drawn)", "B-score": "-0.485 (inactive)"}, {"smiles": "CCC(C)[C@@H](C(=O)N1CCNCC1)n1cc(CCCCN)nn1", "note": "(stereo partly drawn)", "B-score": "-0.575 (inactive)"}, {"smiles": "CS(=O)(=O)c1ccc2nc(NC(=O)C3CCCCC3)sc2c1", "B-score": "2.38 (inactive)"}, {"smiles": "C=CCSc1nnc2c(n1)-c1cccc3cccc-2c13", "B-score": "0.0257 (inactive)"}, {"smiles": "Cc1cc(C)n(-c2nnc(C)n2NC(=O)c2cccc(Cl)c2)n1", "B-score": "-8.7 (active)"}, {"smiles": "CC(C)[C@@H]1NC(=O)c2cc([N+](=O)[O-])cc(I)c2NCCC[C@@H](C(=O)NC(CC(=O)O)C(N)=O)NC(=O)[C@H](CO)NC1=O", "note": "(stereo partly drawn)", "B-score": "-0.454 (inactive)"}, {"smiles": "C#CCOCCOCCOCCNc1nc(N2CCN(C(=O)[C@H](CCC(=O)O)n3cc(C(N)CO)nn3)CC2)nc(N2CCN(C(=O)[C@H](Cc3ccc(O)cc3)n3cc(C(N)[C@H](C)CC)nn3)CC2)n1", "note": "(stereo partly drawn)", "B-score": "-0.199 (inactive)"}, {"smiles": "CCO[C@@H]1OC(C(=O)NC2CC2)=C[C@H](C)[C@H]1CCCO", "B-score": "0.173 (inactive)"}, {"smiles": "O=C1N[C@H](Cc2ccccc2)C(=O)N[C@H]1Cc1cn(S(=O)(=O)c2ccccc2)c2ccccc12", "B-score": "-1.21 (inactive)"}, {"smiles": "CC(C)=CCc1c(O)c(CC=C(C)C)c2occ(-c3ccc(O)cc3)c(=O)c2c1O", "B-score": "1.79 (inactive)"}, {"smiles": "O=C(Cn1cnc2c(cnn2-c2ccccc2)c1=O)NCc1ccccc1", "B-score": "-0.925 (inactive)"}, {"smiles": "Cc1nnc(NC(=O)Nc2ccc(Cl)c(Cl)c2)s1", "B-score": "-0.308 (inactive)"}, {"smiles": "CC1(C)CC[C@]2(C(=O)O)CC[C@]3(C)C(=CCC4[C@@]5(C)CC[C@H](O)C(C)(C)C5[C@H](O)C[C@]43C)[C@@H]2C1", "note": "(stereo partly drawn)", "B-score": "1.56 (inactive)"}, {"smiles": "Cc1ccccc1NC(=O)c1cc(S(=O)(=O)N2CCOCC2)cs1", "B-score": "-3.41 (active)"}, {"smiles": "COC(=O)CNC(=O)c1ccccc1[N+](=O)[O-]", "B-score": "-0.561 (inactive)"}, {"smiles": "Cc1ccc(C(=O)Nc2ccccc2C(=O)NC2CCCCC2)cc1S(=O)(=O)N1CCOCC1", "B-score": "-0.00206 (inactive)"}, {"smiles": "CCCn1c(SCC(=O)Nc2cccc(C(=O)OCC)c2)nnc1-c1ccoc1C", "B-score": "-0.483 (inactive)"}, {"smiles": "COc1ccc(-c2[nH]nc(-c3ccccc3)c2-c2nc3ccccc3[nH]2)cc1", "B-score": "-7.37 (active)"}, {"smiles": "C#CCOCCOCCOCCNc1nc(N2CCN(C(=O)[C@H](Cc3ccc(O)cc3)n3cc(C(N)CC(C)C)nn3)CC2)nc(N2CCN(C(=O)[C@H](CCC(=O)O)n3cc(C(N)[C@H](C)CC)nn3)CC2)n1", "note": "(stereo partly drawn)", "B-score": "-0.0315 (inactive)"}, {"smiles": "CC(=O)c1sc(NC(=O)c2cccc3ccccc23)nc1C", "B-score": "1.43 (inactive)"}, {"smiles": "CN1CCN(C(=O)C2=C[C@H](c3ccc4c(c3)OCO4)C[C@H](OCc3ccc(CO)cc3)O2)CC1", "B-score": "0.0245 (inactive)"}, {"smiles": "Nc1nnc(SCCN2C(=O)c3ccccc3S2(=O)=O)s1", "B-score": "2.06 (active)"}, {"smiles": "Cn1c(=O)cc(OCCCC(=O)N2CCN(Cc3ccc4c(c3)OCO4)CC2)c2ccccc21", "B-score": "-0.011 (inactive)"}, {"smiles": "C#CCO[C@@H]1C[C@H](n2cnc3c(=O)[nH]c(NC(=O)C(C)C)nc32)O[C@@H]1CO", "B-score": "0.438 (inactive)"}, {"smiles": "CCOC(=O)c1[nH]c2ccc(OC)cc2c1NC(=O)N1CCOCC1", "B-score": "2.03 (inactive)"}, {"smiles": "O=[N+]([O-])c1ccccc1NCc1ccc(Cl)cc1", "B-score": "-0.347 (inactive)"}, {"smiles": "NC(=O)c1sc2nc3c(c(-c4ccccc4)c2c1N)CCC3", "B-score": "0.0164 (inactive)"}, {"smiles": "O=C(NC(Nc1nc2ccc([N+](=O)[O-])cc2s1)(C(F)(F)F)C(F)(F)F)c1ccccc1", "B-score": "-6.22 (active)"}, {"smiles": "O=C(NCCC1=CCCCC1)C1CCN(Cc2cnn(-c3ccccc3)c2-n2cccc2)CC1", "B-score": "3.85 (active)"}, {"smiles": "COc1cccc(/C=N/NC(=O)c2cccc([N+](=O)[O-])c2)c1OS(=O)(=O)c1ccc(C)cc1", "B-score": "-0.0993 (inactive)"}, {"smiles": "CCc1nnc(SCc2cccc(F)c2)nc1CC", "B-score": "-0.0254 (inactive)"}, {"smiles": "COCOc1cc(O)c(C(=O)/C=C/c2ccc(OCOC)c(OCOC)c2)c(OCOC)c1", "B-score": "-0.154 (inactive)"}, {"smiles": "O=C(CC(O)(C(F)(F)F)C(F)(F)F)Nc1ccc(Cl)c(Cl)c1", "B-score": "-6.33 (active)"}, {"smiles": "O=C(Nc1cccc2ccccc12)N1CCN(Cc2ccc3c(c2)OCO3)CC1", "B-score": "0.465 (inactive)"}, {"smiles": "Cc1ccc(Cn2c(NC(=O)c3ccco3)nc3ccccc32)cc1", "B-score": "-0.191 (inactive)"}, {"smiles": "Cc1ccc(/C=N/NC(=O)c2sccc2OCc2ccc(F)cc2)cc1", "B-score": "-0.168 (inactive)"}, {"smiles": "O=C1NC[C@@H](Cc2ccc(O)cc2)N(CCc2cccc(F)c2)C1=O", "B-score": "0.0299 (inactive)"}, {"smiles": "CCC1(CC)C(=O)C2=C3C1[C@H](C(=O)OC)C=C(C(=O)OC)C[C@H]3[C@H]1C(=O)N(Cc3ccccc3)C(=O)[C@H]1[C@H]2C", "note": "(stereo partly drawn)", "B-score": "0.0892 (inactive)"}, {"smiles": "C=CCNC(=O)c1ccc2c3n(nc2c1)-c1ccc(C)cc1CO3", "B-score": "-0.154 (inactive)"}, {"smiles": "O=C(O)CCSc1nnc(-c2ccccc2)n1-c1ccccc1", "B-score": "-0.0697 (inactive)"}, {"smiles": "C=C1CCN([C@H](C(=O)NCc2cc(OC)c(OC)c(OC)c2)C(C)C)S(=O)(=O)c2ccccc21", "B-score": "1.09 (inactive)"}, {"smiles": "CCOC(=O)c1sc(N(Cc2ccccc2)C(=O)CN2C(=O)CN(C)C2=O)nc1C", "B-score": "4.19 (active)"}, {"smiles": "COc1ccc2c(c1)CCNC2Cc1ccc(OC)c(O)c1", "note": "(stereo not drawn)", "B-score": "-0.654 (inactive)"}, {"smiles": "CCOc1cc2[nH]c(=O)n(CCC(=O)NCc3ccc(OC)cc3)c(=O)c2cc1OCC", "B-score": "-0.216 (inactive)"}, {"smiles": "CCCc1nnc(NC(=O)CN2C(=O)c3ccccc3S2(=O)=O)s1", "B-score": "-0.746 (inactive)"}, {"smiles": "COC(=O)c1c(C)cc(O)c(C)c1O", "B-score": "-0.00953 (inactive)"}, {"smiles": "COc1ccc(C#Cc2c(-c3ccc(OC)cc3)oc3ccc(-c4ccc5c(c4)OCO5)cc23)cc1", "B-score": "0.0246 (inactive)"}, {"smiles": "Cc1nnc(NC(=O)CCCOc2ccccc2)s1", "B-score": "-9.48 (active)"}, {"smiles": "O=C(Cn1nnc(-c2ccccc2)n1)NCc1ccc2c(c1)OCO2", "B-score": "0.156 (inactive)"}, {"smiles": "COc1ccc(S(=O)(=O)N2CCC(C(=O)N3CCc4ccccc4C3)CC2)cc1OC", "B-score": "0.19 (inactive)"}, {"smiles": "CCCOc1ccccc1C1CC(=O)Nc2cc3c(cc21)OCO3", "note": "(stereo not drawn)", "B-score": "-1.06 (inactive)"}, {"smiles": "CCCC[C@@H]1CN=C(N)N1CCCC", "B-score": "0.44 (inactive)"}, {"smiles": "COc1ccc(C2/C=C\\CN(CC(C)C)CC(=O)N2Cc2ccc(F)cc2)cc1", "note": "(stereo not drawn)", "B-score": "-0.0164 (inactive)"}, {"smiles": "N#CCc1c(C#N)c(N)nc(N2CCCC2)c1C#N", "B-score": "-0.528 (inactive)"}, {"smiles": "COc1cc(C2C(C(=O)c3ccc(C)o3)=C(O)C(=O)N2CCc2ccccc2)ccc1O", "note": "(stereo not drawn)", "B-score": "-5.4 (active)"}, {"smiles": "O=C(CCCCCn1c(=O)[nH]c2ccccc2c1=O)NCCc1c[nH]c2ccccc12", "B-score": "0.015 (inactive)"}, {"smiles": "CCC1SC2=NCCN2C1(O)c1ccc(Cl)cc1", "note": "(stereo not drawn)", "B-score": "-5.92 (active)"}, {"smiles": "COc1ccc(CN2CC[C@H]3C=CC[C@@H](C(=O)N4CCOCC4)[C@H]3C2=O)cc1OC", "B-score": "0.696 (inactive)"}, {"smiles": "NCCCC[C@@H]1NC(=O)[C@H](CCC(=O)O)NC(=O)c2cc([N+](=O)[O-])cc(I)c2NCC[C@@H](C(N)=O)NC1=O", "B-score": "-0.534 (inactive)"}, {"smiles": "O=S(=O)(c1cccc(-c2nnc(SC(F)F)n2-c2ccccc2)c1)N1CCCCC1", "B-score": "-7.23 (active)"}, {"smiles": "COc1ccc(N2CCN(C(=O)CCc3nc(-c4ccc(C)cc4)no3)CC2)cc1", "B-score": "0.227 (inactive)"}, {"smiles": "CCOC(=O)c1ccc(N2C(=O)CC(N(C)Cc3ccccc3)C2=O)cc1", "note": "(stereo not drawn)", "B-score": "-0.402 (inactive)"}, {"smiles": "c1ccc2[nH]c(-c3nc4ccccc4[nH]3)nc2c1", "B-score": "0.0135 (inactive)"}, {"smiles": "CCN(CC)C(=O)CSc1ncnc2c1cnn2-c1ccccc1", "B-score": "3.2 (active)"}, {"smiles": "CC1=C(C(=O)OCc2ccccc2)C(c2ccc(C(F)(F)F)cc2)NC(=O)N1CCCCCC(=O)O", "note": "(stereo not drawn)", "B-score": "0.765 (inactive)"}, {"smiles": "COc1ccc(-c2nc3c(s2)CCc2onc(-c4ccc(Br)cc4)c2-3)cc1", "B-score": "-0.269 (inactive)"}, {"smiles": "Cc1nc(-c2ccccc2)sc1C1(C)CC(c2cccnc2)=NO1", "note": "(stereo not drawn)", "B-score": "0.641 (inactive)"}, {"smiles": "C[C@@H]1NC(=O)c2cc([N+](=O)[O-])cc(F)c2NCCC[C@@H](C(N)=O)NC(=O)[C@H](CC(N)=O)NC1=O", "B-score": "-0.649 (inactive)"}, {"smiles": "CC(NC(=O)Nc1ccccc1)C(c1cccs1)N1CCN(c2ccccc2)CC1", "note": "(stereo not drawn)", "B-score": "-0.314 (inactive)"}, {"smiles": "COc1ccc(C(CC(=O)N2CCN(c3ccccc3)CC2)c2c(O)cc(OC)cc2OC)cc1", "note": "(stereo not drawn)", "B-score": "1.37 (inactive)"}, {"smiles": "COc1cc2c(cc1OC)CN(C(=O)c1cc(=O)c3ccccc3o1)CC2", "B-score": "3.91 (active)"}, {"smiles": "COc1ccccc1C1=CC(=O)CCC1", "B-score": "-0.483 (inactive)"}, {"smiles": "CCCCCC(=O)Nc1ccc2oc(-c3ccncc3)nc2c1", "B-score": "1.15 (inactive)"}]}]}
